Screening data from PubChem BioAssay.
RXFP1 antagonist = antagonists of human relaxin receptor RXFP1. activity change, negative = inhibition, % at 57.5 µM. HEK293-RXFP1, relaxin-stimulated cAMP HTRF, 30 min; hits give low values. AID 1259400. 350,000 tested, 0.59% active;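 active = activity change of -60% or lower, but not beyond a set lower limit; inconclusive = change between -60% and -40%, or beyond the set limit; inactive = change above -40%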
KCNH2 WT inh = KCNH2 (human, wildtype) channel inhibition | Q12809 | U2OS, BacMam KCNH2, thallium flux FluxOr; hits give low values | activity change, % at 1.84 µM | 340,000 tested, 0.37% active;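 active = maximum activity change below -70%; inconclusive = maximum activity change between -70% and -50%; inactive = maximum activity change above -50%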
Target sequence (Q12809 whole entry, looked up): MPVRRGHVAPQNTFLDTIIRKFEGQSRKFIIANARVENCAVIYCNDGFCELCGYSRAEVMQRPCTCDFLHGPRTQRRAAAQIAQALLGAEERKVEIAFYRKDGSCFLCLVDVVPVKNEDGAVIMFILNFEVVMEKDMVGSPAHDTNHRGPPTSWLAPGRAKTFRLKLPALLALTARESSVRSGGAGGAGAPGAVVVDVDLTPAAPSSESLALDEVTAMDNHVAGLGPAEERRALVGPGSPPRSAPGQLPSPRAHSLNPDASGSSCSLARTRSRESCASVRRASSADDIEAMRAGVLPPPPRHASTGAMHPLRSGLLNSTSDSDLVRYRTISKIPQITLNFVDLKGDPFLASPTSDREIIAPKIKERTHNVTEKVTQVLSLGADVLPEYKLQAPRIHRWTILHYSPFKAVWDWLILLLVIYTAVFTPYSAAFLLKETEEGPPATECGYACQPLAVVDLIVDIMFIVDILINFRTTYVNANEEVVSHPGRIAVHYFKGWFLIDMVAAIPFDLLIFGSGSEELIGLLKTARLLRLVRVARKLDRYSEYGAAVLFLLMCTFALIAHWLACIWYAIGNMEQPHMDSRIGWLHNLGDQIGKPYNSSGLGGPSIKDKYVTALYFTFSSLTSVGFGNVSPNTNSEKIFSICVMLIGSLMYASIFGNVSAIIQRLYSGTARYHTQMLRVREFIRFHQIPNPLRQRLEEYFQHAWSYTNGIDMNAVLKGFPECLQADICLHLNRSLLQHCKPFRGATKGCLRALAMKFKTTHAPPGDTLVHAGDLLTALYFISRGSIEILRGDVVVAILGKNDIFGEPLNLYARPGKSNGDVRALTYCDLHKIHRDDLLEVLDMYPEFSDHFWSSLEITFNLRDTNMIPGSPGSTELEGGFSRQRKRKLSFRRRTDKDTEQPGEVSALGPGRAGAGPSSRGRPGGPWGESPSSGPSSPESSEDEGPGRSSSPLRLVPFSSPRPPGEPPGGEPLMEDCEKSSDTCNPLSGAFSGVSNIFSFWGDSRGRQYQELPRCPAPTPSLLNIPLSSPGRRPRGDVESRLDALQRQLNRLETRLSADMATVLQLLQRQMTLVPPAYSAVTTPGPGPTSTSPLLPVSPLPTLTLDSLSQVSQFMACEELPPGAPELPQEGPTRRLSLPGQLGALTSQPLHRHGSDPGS
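U2OS cells were transduced with wild-type KCNH2 virus (2.03 x 10^8 / mL) for 4 h at room temperature, then cultured overnight at 37 C. Thallium flux was read with FluxOr dye. Rate constants were normalized to DMSO controls.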
KCNH2 3.1 inh = blocks the human KCNH2 3.1 channel isoform; U2OS KCNH2 3.1, thallium flux FluxOr; hits give low values; activity change, % (tested at about 1.8 µM); 340,000 tested, 0.95% active;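 active = maximum activity change below -70%; inconclusive = maximum activity change from -70% to -50%; inactive = maximum activity change above -50%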;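 also: thallium influx rate constant from kinetic fluorescence after stimulation buffer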
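Thallium flux read-out: FluxOr dye with Red40 quencher in HBSS/HEPES, 45 min at RT. Rate constants from kinetic reads were normalized to positive and negative DMSO controls. Cells: U2OS virally expressing the 3.1 isoform.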
pAkt inh = Akt phosphorylation inhibition. Neuro2A IGF-stimulated pAkt S473 HTRF, 20 min; hits give low values. activity change, % for hits at 50 µM. 360,000 tested, 0.32% active. AID 651550; in the data active = activity change below about -80%; inconclusive = mostly about -51% to -80%
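Neuro2A cells in DMEM with 0.5% FBS, overnight at 37 deg C, given compound at single 50 µM final, then IGF (6 nM final) for 20 min at 37 deg C. Lysed; phospho-Akt Ser473 by HTRF after 24 h, 665/615 ratio.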
RXFP1 agonist = agonists of human relaxin receptor RXFP1. HEK293T-RXFP1 cAMP TR-FRET, 30 min; response scale: percent of porcine relaxin response, buffer zero. Potency, µM (doses to about 57.5 µM), actives largely listed as activators. AID 2676. 370,000 tested, 0.3% active; active = well fitted activation curve with a large enough effect; inconclusive = small, poorly fitted or top-dose-only effect; also: nearly all actives have a fitted effect of over 60% in size
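HEK293T cells stably expressing RXFP1 were pretreated with the PDE4 inhibitor Ro 20174, exposed to compounds for 30 min at 37C, lysed, and cAMP was read by TR-FRET. Data normalized to buffer (basal) and 29 nM porcine relaxin (100%).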
Hits are given with their value; ! = not active in a repeat. A selection: hits, their analogues and other compounds. The true share with any hit is near 1.7%.

`O=C(Nc1ccccc1Cl)c1csc(-c2cccnc2)n1` gave RXFP1 antagonist inactive, KCNH2 WT inh inactive, KCNH2 3.1 inh inactive, pAkt inh inactive and RXFP1 agonist inactive.
Screening C=CCn1c(C)c(C(C)=O)c(N2CCCC2)nc1=S returned RXFP1 antagonist inactive, KCNH2 WT inh inactive, KCNH2 3.1 inh inactive, pAkt inh inactive and RXFP1 agonist inactive.
`CCOC(=O)c1c(C)oc2nc(C)nc(N3CCN(c4ccccc4F)CC3)c12` gave RXFP1 antagonist inactive and RXFP1 agonist inactive.
`O=C(Nc1ccc([N+](=O)[O-])cn1)c1cc(-c2cccc(Br)c2)nc2ccccc12` gave RXFP1 antagonist inactive, KCNH2 WT inh inactive, KCNH2 3.1 inh -80.7, pAkt inh inactive and RXFP1 agonist inactive.
`CS(=O)(=O)c1cccc(-c2nnc(NC(=O)c3ccc4c(c3)OCCO4)o2)c1` gave RXFP1 antagonist inactive and RXFP1 agonist inactive.
For O=C(NCCCCc1ccccc1)c1nn(-c2ccccc2)nc1CO the results were RXFP1 antagonist -69 and RXFP1 agonist inactive.
`COc1ccc(CNCCC(c2ccc(F)cc2)c2ccc(OC(C)C)cc2)cc1OC` (stereo not drawn) gave RXFP1 antagonist inactive, KCNH2 WT inh inactive, KCNH2 3.1 inh inconclusive, pAkt inh inactive and RXFP1 agonist inactive.
For OCCC1CN(Cc2ccc(F)cc2Cl)CCN1CCc1ccccc1 (stereo not drawn) the results were RXFP1 antagonist inactive, KCNH2 WT inh inactive, KCNH2 3.1 inh -72.1, pAkt inh inactive and RXFP1 agonist inactive.
Screening COC(=O)c1scc(S(=O)(=O)C(C)(C)C)c1N returned RXFP1 antagonist inactive, KCNH2 WT inh inactive, KCNH2 3.1 inh inactive, pAkt inh inactive and RXFP1 agonist inactive.
For COC(=O)[C@@]12CCCN1[C@H](c1ccc(-c3cccc(Cl)c3)c(OC)c1)[C@H]1C(=O)N(C)C(=O)[C@H]12 the results were KCNH2 WT inh inactive, KCNH2 3.1 inh -100, pAkt inh inactive and RXFP1 agonist inactive.
`Nc1cc(C(=O)O)ccc1N1CCCCCC1` gave RXFP1 antagonist inactive, KCNH2 WT inh inactive, KCNH2 3.1 inh inactive, pAkt inh inactive and RXFP1 agonist inactive.
For CCOc1ccc(OCC(O)CN2CCc3ccccc3C2)cc1 (stereo not drawn) the results were RXFP1 antagonist inactive, KCNH2 WT inh inactive, KCNH2 3.1 inh inconclusive, pAkt inh inactive and RXFP1 agonist inactive.
Screening CCc1nc2nc(C)c(NS(=O)(=O)c3ccc(C4CCCCC4)cc3)c(=O)n2[nH]1 returned RXFP1 antagonist inactive, KCNH2 WT inh inactive, KCNH2 3.1 inh inactive, pAkt inh inactive and RXFP1 agonist inactive.
Screening Cc1nn(CC(=O)N2CCN(c3cccc(C(F)(F)F)c3)CC2)c(=O)c2cccn12 returned RXFP1 antagonist inactive, KCNH2 WT inh inactive, KCNH2 3.1 inh inactive, pAkt inh inactive and RXFP1 agonist 35µM!.
COc1ccc(CNC(=O)c2ccc(NC(=O)C3CCCO3)cc2)cc1 (stereo not drawn) was read as RXFP1 antagonist inactive, KCNH2 WT inh inactive, KCNH2 3.1 inh inactive, pAkt inh -105% and RXFP1 agonist inactive.
`CCCCCC(=O)Nc1ccc(C(=O)CN2C(=O)NC3(CCCCCC3)C2=O)cc1` gave RXFP1 antagonist -89.8, KCNH2 WT inh inactive, KCNH2 3.1 inh inactive, pAkt inh inactive and RXFP1 agonist inactive.
Screening O=C(CNC(=S)N(CCCN1CCOCC1)Cc1cccs1)N1CCCCCC1 returned RXFP1 antagonist inactive, KCNH2 WT inh -148, KCNH2 3.1 inh -181, pAkt inh inactive and RXFP1 agonist inactive.
`COc1ccc(C(=S)N2CCOCC2)cc1OC(=O)c1cc(OC)c(OC)c(OC)c1` gave RXFP1 antagonist inactive, KCNH2 WT inh inactive, KCNH2 3.1 inh -79, pAkt inh inactive and RXFP1 agonist inactive.
`O=C(NNC(=O)c1ccccc1O)c1ccc(S(=O)(=O)Nc2ccccc2)cc1` gave RXFP1 antagonist inactive, KCNH2 WT inh -88.0, KCNH2 3.1 inh inactive, pAkt inh inactive and RXFP1 agonist inactive.
For CC(C)=C(NC(=O)c1ccccc1)C(=O)NCc1ccccc1 the results were RXFP1 antagonist inactive, KCNH2 WT inh inactive, KCNH2 3.1 inh -118, pAkt inh inactive and RXFP1 agonist inactive.
Screening CC(C)OC(=O)CC1C(=O)NCCN1C(=S)NC(=O)c1ccccc1 (stereo not drawn) returned RXFP1 antagonist inactive, KCNH2 WT inh inactive, KCNH2 3.1 inh inactive, pAkt inh inactive and RXFP1 agonist inactive.
CCOC(=O)c1ccc(S(=O)(=O)N2CCN(C(=O)c3cc(=O)c4ccccc4o3)CC2)cc1 was read as RXFP1 antagonist inactive, KCNH2 WT inh inactive, KCNH2 3.1 inh inactive, pAkt inh inactive and RXFP1 agonist inactive.
Cc1cc(N2CCN(c3ccc(F)cc3)CC2)nc2cc(O)ccc12 was read as KCNH2 WT inh inconclusive, KCNH2 3.1 inh -79.2, pAkt inh inactive and RXFP1 agonist inactive.
Screening CCCCn1c(CCNC(=O)c2cccs2)nc2ccccc21 returned RXFP1 antagonist inactive, KCNH2 WT inh inactive, KCNH2 3.1 inh inactive, pAkt inh inactive and RXFP1 agonist inactive.
Screening COc1ccc(CC2(CO)CCN(S(=O)(=O)N(C)C)CC2)cc1 returned RXFP1 antagonist inactive, KCNH2 WT inh inactive, KCNH2 3.1 inh inactive, pAkt inh inactive and RXFP1 agonist inactive.
Screening CCCCCc1cc(=O)oc2c(C(CCN(CC)CC)c3ccc(OC)cc3)c(OC)cc(OC)c12 (stereo not drawn) returned KCNH2 WT inh inactive, KCNH2 3.1 inh inactive, pAkt inh inactive and RXFP1 agonist inactive.
For COc1ccc(NC(=O)CN(C)CC(=O)Nc2ccc3c(c2)CCC3)cc1 the results were RXFP1 antagonist inactive, KCNH2 WT inh inactive, KCNH2 3.1 inh inactive, pAkt inh inactive and RXFP1 agonist inactive.
For COc1ccccc1NC(=O)c1sc2nc3n(c(=O)c2c1C)CCC3 the results were RXFP1 antagonist inactive, KCNH2 WT inh inactive, KCNH2 3.1 inh inactive, pAkt inh inactive and RXFP1 agonist 8.91µM.
For O=C(Nc1cccc(C(F)(F)F)c1)c1ccc2nc(-c3ccco3)c(-c3ccco3)nc2c1 the results were RXFP1 antagonist -97, KCNH2 WT inh inactive, KCNH2 3.1 inh inactive, pAkt inh inactive and RXFP1 agonist inactive.
For CCCOc1ccc(CC(=O)NCc2ccco2)cc1OC the results were RXFP1 antagonist inactive, KCNH2 WT inh inactive, KCNH2 3.1 inh inactive, pAkt inh inactive and RXFP1 agonist inactive.
For Cc1ncc(CN2CCC(CO)(Cc3ccccc3)CC2)s1 the results were RXFP1 antagonist inactive, KCNH2 WT inh inactive, KCNH2 3.1 inh inactive, pAkt inh inactive and RXFP1 agonist inactive.
`COc1cc(C2c3c(-c4ccccc4O)n[nH]c3C(=O)N2CCO)ccc1OCC(C)C` (stereo not drawn) gave RXFP1 antagonist inactive and RXFP1 agonist inactive.
`CN1CCC(N(C)C(=O)c2ccc(Cl)c(S(=O)(=O)N3CCOCC3)c2)CC1` gave RXFP1 antagonist inactive, KCNH2 WT inh -194, KCNH2 3.1 inh -150, pAkt inh inactive and RXFP1 agonist inactive.
